In PMC4336329 (PLoS ONE, 2015):
The campaign covered roughly 310,000 compounds. About 2,200 (0.71%) showed an effect of 50% or more. The effect is printed as a negative number. The sample holds strong results, similar compounds and a random draw of the others, so the mix is not that of the screen.

The compounds below were run against human ether-à-go-go-related gene (hERG) potassium channel (human, UniProt Q12809) (assay: primary screen, population patch clamp on CHO cells stably expressing hERG; higher = less effect of the substance).
Sequence of human ether-à-go-go-related gene (hERG) potassium channel (Q12809 whole entry, looked up): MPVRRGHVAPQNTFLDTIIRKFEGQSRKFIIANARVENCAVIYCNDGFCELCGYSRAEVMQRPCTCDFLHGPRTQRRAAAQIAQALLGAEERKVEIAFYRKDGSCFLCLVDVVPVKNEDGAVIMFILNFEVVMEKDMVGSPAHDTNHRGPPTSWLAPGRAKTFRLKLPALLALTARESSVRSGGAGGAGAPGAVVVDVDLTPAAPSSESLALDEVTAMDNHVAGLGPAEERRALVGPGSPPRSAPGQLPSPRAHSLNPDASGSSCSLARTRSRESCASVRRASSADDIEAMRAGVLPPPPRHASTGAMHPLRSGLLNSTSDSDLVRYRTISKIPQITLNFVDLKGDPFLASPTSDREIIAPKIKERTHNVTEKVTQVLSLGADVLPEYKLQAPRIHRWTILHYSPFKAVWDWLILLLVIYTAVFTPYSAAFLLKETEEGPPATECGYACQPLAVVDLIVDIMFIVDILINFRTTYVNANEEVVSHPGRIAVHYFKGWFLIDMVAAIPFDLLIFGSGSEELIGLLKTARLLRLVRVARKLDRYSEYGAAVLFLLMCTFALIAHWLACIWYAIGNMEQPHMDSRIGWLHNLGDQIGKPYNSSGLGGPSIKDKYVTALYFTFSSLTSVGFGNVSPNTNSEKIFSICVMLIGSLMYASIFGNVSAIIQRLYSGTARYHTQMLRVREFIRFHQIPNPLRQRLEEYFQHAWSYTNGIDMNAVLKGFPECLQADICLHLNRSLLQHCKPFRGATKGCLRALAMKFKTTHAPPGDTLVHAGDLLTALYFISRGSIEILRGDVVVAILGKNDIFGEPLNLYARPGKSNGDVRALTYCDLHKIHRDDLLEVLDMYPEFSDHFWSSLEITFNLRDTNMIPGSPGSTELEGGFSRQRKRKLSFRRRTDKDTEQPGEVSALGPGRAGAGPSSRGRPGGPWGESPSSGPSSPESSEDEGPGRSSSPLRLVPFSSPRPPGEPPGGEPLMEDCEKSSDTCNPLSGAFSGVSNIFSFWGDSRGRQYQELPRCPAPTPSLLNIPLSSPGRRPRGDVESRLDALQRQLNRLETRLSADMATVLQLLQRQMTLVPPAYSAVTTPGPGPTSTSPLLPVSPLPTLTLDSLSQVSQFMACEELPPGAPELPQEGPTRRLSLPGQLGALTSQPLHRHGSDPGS

Compound	hERG current change (%, negative = inhibition) at 1uM [%]
O=C(CSc1nc(Cc2ccccc2)nc2ccccc12)Nc1nc2c(s1)CCCC2	15.9
CCOc1ccc(CN2CCCC(C(=O)c3ccccc3OC)C2)cc1 (centres unmarked)	-74.1
COc1ccc(CCNC(=O)c2c(C)nc3ccccn23)cc1	4.94
C=CCS/C(N)=N\N=C\c1c(O)ccc2ccccc12	13.3
COc1ccc(C2CC(=O)n3c(nc4ccccc43)S2)cc1OC (centres unmarked)	12.9
CCOC(=O)C1CCCN(CC(=O)Nc2c(C(=O)OC)[nH]c3ccc(Br)cc23)C1 (centres unmarked)	-3.53
O=C(NCc1ccc(F)cc1)C(=O)NCC1OCCN1C(=O)c1cccs1 (centres unmarked)	3.51
Cc1ccccc1OCc1n(CC(=O)OC2CC(C)CCC2C(C)C)c2ccccc2[n+]1C.[Cl-] (centres unmarked)	-1.86
O=C(Nc1ccnn1C1CCN(CC(O)CO)CC1)C1CCCC1 (centres unmarked)	12.5
O=C(Oc1c(-c2ccco2)oc2ccccc2c1=O)c1cccnc1	16.2
Cc1ccc(-n2ncc3c2CCCC3NC(=O)c2ccoc2)cc1C (centres unmarked)	-78.5
COc1ccc(C(=O)CN2CCN(S(=O)(=O)c3cccc([N+](=O)[O-])c3)CC2)cc1	-64.3
Cc1cc(N2CCN(Cc3nc(-c4ccc(Cl)cc4)oc3C)CC2)cc(C)n1	-57.8
COc1cccc(C2=NOC(C(=O)N3CCN(C(=O)c4ccco4)CC3)C2)c1 (centres unmarked)	-16.3
COc1ccc(NC(=O)CN(C)C(=O)CCCc2nc3ccccc3s2)cc1	-15.7
CCOC(=O)C(C)Sc1nnc(Cn2c(=O)sc3ccccc32)n1-c1ccccc1 (centres unmarked)	4.98
CCS(=O)(=O)NCc1cn2c(C)csc2n1	0.136
Cn1cc(-c2nnnn2-c2ccccc2)c(=O)c2ccccc21	1.73
Cc1oc(-c2ccccc2F)nc1CN1CCC(C(=O)NC2CC2)CC1	0.032
CSCCC(=O)N(C)CC1CCN(CCc2cccc(C(F)(F)F)c2)CC1	-27.3
OCC1(CCOc2ccccc2)CCN(Cc2cn[nH]c2-c2ccc(F)cc2)CC1	-46.3
O=C(c1ccc2c(c1)OCO2)C1CCCN(Cc2ccccc2OC(F)F)C1 (centres unmarked)	-16.9
NC(=O)CCCn1c(C(=O)c2ccc(Cl)cc2)c2ccc(C(F)(F)F)cc2[n+]1[O-]	-80.1

Compound	hERG current change (%, negative = inhibition) at 1uM [%]
Cc1occc1C(=O)N1CCN(c2ccc([N+](=O)[O-])cc2)CC1	-45.8
CN(C)CCCNc1ncc(C(F)(F)F)cc1Cl	10.3
Cn1c(Cn2nnc3ccccc32)nnc1SCC(=O)Nc1nccs1	10.6
CCOC(=O)C1(CCc2ccccc2)CCN(Cc2cccc3c2OCO3)CC1	-63.7
CCOC(=O)C1(CC2CC2)CCN(Cc2cnc(-c3ccc(OC)cc3)nc2)CC1	11.7
COc1ccc(C)cc1NC(=O)C1CCCN(S(=O)(=O)c2ccc(-n3cnnn3)cc2)C1 (centres unmarked)	-71.4
COc1ccc(/C=C/CN2CCN(Cc3ccc(F)cc3)C(CCO)C2)cc1 (centres unmarked)	-3.48
Cc1n(C)c2cc(Cl)ccc2[n+]1Cc1ccccc1.[I-]	4.11
COc1ccc(C(CNC(=O)CN2C(=O)NC3(CCCC3)C2=O)N(C)C)cc1 (centres unmarked)	13.2
CCOc1ccccc1CN1CCN(Cc2ccon2)CC1CCO (centres unmarked)	-7.08
CCOC(=O)c1c(CSc2ccc(C)cc2)n(C)c2cc(Br)c(O)c(CN(C)C)c12.Cl.O	18
CN1CCN(CC(=O)Nc2c(C(=O)C3CC3)oc3ccccc23)CC1	-16.9
CC1CCCCN1C(=O)Nc1cccc(C(F)(F)F)c1 (centres unmarked)	9.57
O=C(CSc1nnc(-c2cccnc2)n1Cc1ccco1)NCc1ccc2c(c1)OCO2	-20.4
Cc1cccn2c(=O)c3cc(C(=O)NCCc4ccccc4)c(=N)n(CC4CCCO4)c3nc12 (centres unmarked)	-91
Cc1cc(C(=O)CN2C(=O)c3ccccc3C2=O)c(C)n1Cc1cccs1	9.88
O=C1CC(N2CCN(C/C=C/c3ccccc3)CC2)C(=O)N1CCc1ccccc1 (centres unmarked)	-4.01
Cl.Fc1ccc(C(OCCN2CCN(CCCc3ccccc3)CC2)c2ccc(F)cc2)cc1	-71.3
Cc1nc2ccc([N+](=O)[O-])cc2c(=O)n1Cc1ccc([N+](=O)[O-])cc1	-76.5
Oc1[nH]c2ccc(Br)cc2c1N=NC(=S)N1CCOCC1	17.6
Cc1[nH]n(-c2ccc([N+](=O)[O-])cc2)c(=O)c1C=NCCc1ccc(S(N)(=O)=O)cc1	13.6
CCN(CC1CCCN(CCc2cccc(OC)c2)C1)C(=O)c1ccc(COC)o1 (centres unmarked)	-51.1
CCOc1cc(NC(=S)NCCCN2CCOCC2)c(OCC)cc1NC(=O)c1cccc(F)c1	-0.782

Compound	hERG current change (%, negative = inhibition) at 1uM [%]
COc1ccc(C2CC(c3ccccc3)=NN2C(=O)c2ccc(Cl)c([N+](=O)[O-])c2)cc1 (centres unmarked)	9.38
C#CC(CO)N(CCN(Cc1ccccc1)C(C#C)CO)Cc1ccccc1 (centres unmarked)	9.58
OCCC1CN(Cc2cccn2-c2cccnc2)CCN1Cc1ccc(F)cc1 (centres unmarked)	-21.4
CCN(CC)CCCNC(=O)c1cn(C)c2ccc(S(=O)(=O)N(C)C3CCCCC3)cc2c1=O	12.2
O=C(O)CCc1ccc(-c2ccccc2)n1-c1cccc(C(=O)O)c1	15.2
Cc1ccccc1OCCC(=O)OCC(=O)c1c(N)n(CC(C)C)c(=O)n(C)c1=O	-63.8
COc1cc(N(Cc2ccccc2)Cc2ccccc2)c2ncn(C(C)C)c2c1	8.78
COc1cccc(OCC(O)CN2CCc3ccccc3C2)c1.Cl (centres unmarked)	-57.6
CCOC(=O)C1(CCOc2ccccc2)CCN(Cc2cc(OC)c(O)cc2Cl)CC1	7.21
N#Cc1nc(COc2cccc(Cl)c2)oc1NCc1ccncc1	-53.8
CCOC(=O)C1=C(c2ccccc2)NC(=O)N(C(C)=O)C1c1cccc([N+](=O)[O-])c1 (centres unmarked)	10.2
O=C(COC(=O)c1ccc[nH]c1=O)Nc1ccc2c(c1)OC(F)(F)O2	9.4
COc1ccc(/C=C(\NC(=O)c2ccc(C)cc2)C(=O)NCCCN2CCOCC2)cc1OC	14.1
CC(=O)c1ccc(N2CCN(CC(O)COCc3ccco3)CC2)cc1 (centres unmarked)	-29.3
C=CCNC(=O)C1CCN(c2ccc(S(=O)(=O)N3CCOCC3)cc2[N+](=O)[O-])CC1	-2.79
Cc1n[nH]c(=O)nc1N/N=C/c1cccs1	14.8
CCOC(=O)N1CCC(NCCNC(=O)c2cccs2)CC1	5.13
Cc1nc(N)nc(SCc2ccc([N+](=O)[O-])cc2)c1N	-70.8
O=C1CCCC(O)=C1C1NCCc2ccccc21 (centres unmarked)	9.52
O=C(CCC(=O)N1CCOc2ccc(Cl)cc21)NCCCN1CCN(Cc2ccccc2)CC1	-63.7
CCOC(=O)c1ccc(NC(=S)N(CCCN2CCN(CC)CC2)Cc2ccco2)cc1	-45.4
OCCC1CN(Cc2cccn2-c2ncccn2)CCN1CCc1ccccc1 (centres unmarked)	-44.6
N#Cc1nc(-c2ccc(Cl)cc2)oc1NCc1ccco1	18.1

Compound	hERG current change (%, negative = inhibition) at 1uM [%]
COc1ccc(-c2noc(CCC(=O)NCCCN3CCC(Cc4ccccc4)CC3)n2)cc1	-84.9
CCOCCCn1c(=NC(=O)c2ccc(OC)c(OC)c2)c(C#N)cc2c(=O)n3cccc(C)c3nc21	-11
COC(=O)C(C)Sc1nnc(SC(C)C(=O)OC)s1 (centres unmarked)	23
COCCNc1c2c(nc3ccccc13)CCC2.Cl	-41.5
CC(C)c1ccccc1NC(=O)COC(=O)CNC(=O)c1ccc(Br)cc1	11
CCN(C(=S)Nc1ccc(Oc2ccccc2)cc1)c1ccccc1	21.1
COc1ccc(C[C@H]2CN3C(=NC[C@@H]3Cc3ccc(O)cc3)N2C[C@H](C)NC(=O)c2ccc(C)c(Br)c2)cc1	-60.1
O=C(COc1ccc(-n2ccnc2)cc1)Nc1cccc(F)c1	-13
COc1cccc(NC(=O)CCNC(=O)C2CCN(S(=O)(=O)c3ccc(F)cc3)CC2)c1	14.9
Cn1c(N)c(C(=O)COC(=O)CSc2ccc(Cl)cc2)c(=O)n(C)c1=O	-2.13
O=C(c1cc([N+](=O)[O-])ccc1N1CCCCC1)N1CCc2ccccc21	8.63
O=S(=O)(c1ccc(Cl)cc1)N1CCC2(CC1)OCCO2	2.73
COc1cccc2c1OCC(CN1CCN(Cc3ccccc3)C(CCO)C1)=C2 (centres unmarked)	-4.17
O=C(CN1CCN(c2ccc(Cl)cc2)CC1)Nc1ccc(F)cc1	-28.1
Cc1ccc(N(CC(O)CN(C)C)S(=O)(=O)c2ccccc2)cc1.Cl (centres unmarked)	-62.8
Cc1ccc(S(=O)(=O)N(CC(O)CN2CCOCC2)c2cc(Cl)ccc2Cl)cc1.Cl (centres unmarked)	-2.22
Cc1ccc(C(=O)N/C(=C/c2ccccc2F)C(=O)NCCCn2ccnc2)cc1	-22.5
Cc1cccc(OCC(=O)N2CCOCC2)c1	17.1
COc1ccc(O)c(CN2CCC(n3nccc3NC(=O)C3CCCC3)CC2)c1	-28.4
CC(Oc1cc2oc(=O)c3c(c2cc1Cl)CCC3)C(=O)NCCCN1CCOCC1 (centres unmarked)	13.3
